Laboratory results: article PMC5540273 (PLoS ONE, 2017)

Key:
Conditions in all cases: concentration: 1 μM,replicates: in singlicate; n = 1
ADCK4 = test system: ADCK4
AKT1 = test system: AKT1
AKT2 = test system: AKT2
AKT3 = test system: AKT3
ALK = test system: ALK
AMPK-alpha1 = test system: T1, AMPK-alpha1
T1 construct: gene PRKAA1

AMPK-alpha2 = test system: T2, AMPK-alpha2
T2 construct: gene PRKAA2

ANKK1 = test system: ANKK1
ARK5 = test system: T3, ARK5
T3 construct: gene NUAK1

ASK1 = test system: T4, ASK1
T4 construct: gene MAP3K5

ASK2 = test system: T5, ASK2
T5 construct: gene MAP3K6

AURKA = test system: AURKA
AURKB = test system: AURKB
AURKC = test system: AURKC
AXL = test system: AXL
BIKE = test system: T6, BIKE
T6 construct: gene BMP2K

BLK = test system: BLK
BMPR1A = test system: BMPR1A
BMPR1B = test system: BMPR1B
BMPR2 = test system: BMPR2
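Further: KINOMEscan kinase panel screen.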

Structure (SMILES) | %Inh (ADCK4) | %Inh (AKT1) | %Inh (AKT2) | %Inh (AKT3) | %Inh (ALK) | %Inh (AMPK-alpha1) | %Inh (AMPK-alpha2) | %Inh (ANKK1) | %Inh (ARK5) | %Inh (ASK1) | %Inh (ASK2) | %Inh (AURKA) | %Inh (AURKB) | %Inh (AURKC) | %Inh (AXL) | %Inh (BIKE) | %Inh (BLK) | %Inh (BMPR1A) | %Inh (BMPR1B) | %Inh (BMPR2)
CCn1c(-c2nonc2N)nc2cncc(CNC3CCNCC3)c21.Cl [SB-747651] | 11% | 72% | 51% | 66% | 63% | 6% | 0% | 22% | 9% | 9% | 8% | 6% | 23% | 0% | 100% | 0% | 8% | 0% | 0% | 17%
COC(=O)c1cccc(NC(=O)NC2CCN(c3ccnc(Nc4cc(OC)c(OC)c(OC)c4)n3)C2)c1 (stereo not drawn) [GSK1379767] | 60% | 0% | 0% | 0% | 50% | 16% | 9% | 20% | 10% | 0% | 0% | 72% | 39% | 73% | 0% | 60% | 0% | 11% | 0% | 26%
Cn1ccc2ncnc(Oc3ccc(NC(=O)Nc4cc(C(C)(C)C)on4)c(Cl)c3)c21 | 19% | 18% | 0% | 0% | 38% | 0% | 21% | 10% | 4% | 11% | 0% | 6% | 88% | 15% | 97.2% | 0% | 87% | 7% | 16% | 5%
COc1cccc(CNC(=O)NC2CCN(c3ccnc(Nc4cc(OC)c(OC)c(OC)c4)n3)C2)c1 (stereo not drawn) [GSK1379765] | 92.3% | 0% | 17% | 0% | 72% | 0% | 2% | 42% | 45% | 7% | 0% | 85% | 91.4% | 79% | 30% | 53% | 9% | 0% | 0% | 23%
COc1cc2nccc(Nc3ccc(Oc4ccccc4)cc3)c2cc1OC.Cl [GI261656] | 40% | 0% | 0% | 0% | 4% | 0% | 0% | 0% | 7% | 0% | 0% | 22% | 17% | 0% | 10% | 6% | 99.2% | 0% | 0% | 7%
NC(=O)Nc1sc(-c2ccc(F)cc2)cc1C(N)=O [GW789449] | 7% | 0% | 0% | 0% | 52% | 25% | 15% | 86% | 0% | 26% | 0% | 55% | 83% | 85% | 40% | 98.2% | 46% | 6% | 11% | 78%
CC(C)S(=O)(=O)N1CCN(Cc2ccc3c(c2)nc(NC(=O)c2ccsc2)n3C[C@H](O)c2ccccc2)CC1 [GW635815] | 27% | 0% | 16% | 0% | 68% | 0% | 2% | 19% | 60% | 17% | 0% | 8% | 0% | 37% | 97.7% | 57% | 65% | 15% | 0% | 50%
O=C(Nc1n[nH]c2cc(-c3ccco3)ccc12)C1CC1 [SB-737447] | 7% | 0% | 0% | 0% | 7% | 3% | 0% | 27% | 0% | 0% | 4% | 46% | 12% | 34% | 0% | 53% | 0% | 0% | 14% | 0%
CNC(=O)c1ccccc1Nc1nc(Nc2cccc(CS(C)(=O)=O)c2)ncc1C.O=CO [GSK1520489] | 33% | 0% | 0% | 0% | 95.1% | 96.4% | 97.9% | 39% | 99.1% | 0% | 13% | 100% | 99.9% | 96.8% | 100% | 99.2% | 99.6% | 0% | 99.9% | 99.3%
O=C(Nc1ccccc1)c1cccc(Oc2ccc3nccn3n2)c1 | 0% | 11% | 0% | 0% | 0% | 5% | 7% | 2% | 0% | 0% | 3% | 0% | 4% | 28% | 0% | 5% | 9% | 0% | 14% | 22%
COc1cccc(OC)c1C(=O)Nc1cccc(-c2nn3ccccc3c2-c2ccnc(Nc3cccc(F)c3)n2)c1 [GSK361065] | 0% | 4% | 0% | 0% | 0% | 25% | 4% | 93.2% | 0% | 22% | 0% | 32% | 0% | 70% | 30% | 0% | 41% | 9% | 21% | 0%
Cn1ccc2ncnc(Oc3ccc(NC(=O)Nc4cncc(C(F)(F)F)c4)c(Cl)c3)c21 | 0% | 6% | 13% | 0% | 0% | 0% | 0% | 0% | 0% | 0% | 0% | 0% | 25% | 0% | 59% | 0% | 9% | 0% | 0% | 0%
Cc1n[nH]c2cc(Nc3ccnc(Nc4cccc(CN5CCOCC5)c4)n3)ccc12 [GW682569] | 97.1% | 0% | 0% | 0% | 16% | 0% | 0% | 17% | 0% | 0% | 0% | 98.9% | 55% | 93.5% | 35% | 98.1% | 0% | 0% | 87% | 6%
O=C(Nc1ccc(Oc2ccc3nc(NC(=O)C4CC4)cn3n2)c(F)c1)c1cccn(-c2ccccc2)c1=O | 0% | 18% | 13% | 30% | 0% | 0% | 3% | 0% | 0% | 3% | 0% | 0% | 4% | 42% | 90.4% | 25% | 90.3% | 12% | 0% | 0%
O=C(NOCC1CC1)c1cc(Br)c(F)c(F)c1Nc1ccc(I)cc1Cl | 0% | 0% | 0% | 0% | 0% | 4% | 0% | 0% | 12% | 0% | 0% | 0% | 1% | 0% | 2% | 0% | 0% | 0% | 0% | 0%
CC(=O)c1c(-c2ccncc2)[nH]c(-c2ccncc2)c1C [GW493036] | 46% | 0% | 1% | 28% | 31% | 13% | 0% | 3% | 3% | 17% | 0% | 0% | 16% | 5% | 17% | 23% | 38% | 0% | 0% | 24%
N#Cc1cccc(C(=O)NC2CCN(c3ccnc(Nc4ccc(F)cc4)n3)C2)c1 (stereo not drawn) [GSK1379708] | 20% | 0% | 0% | 0% | 26% | 16% | 0% | 0% | 0% | 0% | 0% | 0% | 0% | 33% | 20% | 22% | 32% | 0% | 0% | 0%
CN1CCN(CCCNc2nccc(-c3c(-c4ccc(F)cc4)nn4cc(C(N)=O)ccc34)n2)CC1 [GW622475] | 100% | 0% | 12% | 0% | 26% | 18% | 11% | 29% | 19% | 0% | 0% | 20% | 5% | 10% | 17% | 26% | 56% | 0% | 37% | 0%
NC(=O)c1ccc(-c2cc3ncnc(SCC(=O)O)c3s2)cc1 | 3% | 0% | 0% | 0% | 0% | 0% | 0% | 0% | 0% | 0% | 0% | 0% | 80% | 33% | 0% | 1% | 0% | 0% | 1% | 0%
COc1cc2c(Nc3ccc(NC(=O)c4ccccc4)cc3)ncnc2cc1OCCCN1CCOCC1 [GSK301329] | 0% | 0% | 0% | 0% | 9% | 0% | 0% | 17% | 28% | 0% | 20% | 94.5% | 95.6% | 70% | 55% | 28% | 96.7% | 0% | 0% | 0%
C[C@@H](Oc1cc(-n2cnc3ccc(-c4ccncc4)cc32)sc1C(N)=O)c1ccccc1Cl [GSK483724] | 76% | 41% | 22% | 0% | 20% | 8% | 12% | 17% | 0% | 10% | 0% | 0% | 19% | 50% | 32% | 92.9% | 31% | 0% | 0% | 3%
